According to ChEMBL document CHEMBL5308541, “MAIP: An Open-Source Tool to Enrich High-Throughput Screening Output and Identify Novel, Druglike Molecules with Antimalarial Activity” (ACS Med Chem Lett, 2023):
The whole screen tested about 150,000 compounds, of which about 540 (0.36%) showed an effect of 50% or more. Shown is part of a subset that was picked to be rich in strong results.

The compounds below were run on Plasmodium falciparum (assay: Primary screen in NF54 nanoGlo assay, in single point, at 2uM, 72h; a lower Z score goes with more inhibition). Details: timepoint 72 hour.
Assay type: functional, Erythrocyte

**Q.** For `CC(C)(C)c1ccc(CNC[C@H](O)c2ccc(F)cc2F)cc1`, which “% Inhibition” value is on record?
**A.** Its value is 94%.

**Q.** And the Z score?
**A.** The Z score was -16.43.

**Q.** What does the source list for `CC(C)c1nc(N2CCC[C@@]3(CCNC3)C2)c2cc[nH]c2n1`?
**A.** % Inhibition: 2%; Z score: -0.48

**Q.** For `c1ccc(-c2cncnc2N2CC[C@]3(CCNC3)C2)cc1`, which “% Inhibition” value is on record?
**A.** Its value is -14%.

**Q.** And the Z score?
**A.** Its Z score is 2.09.

**Q.** `CN(C)CC12CNCC1CN(c1ccnc3cc(Cl)ccc13)C2` (centres undefined) was tested. Which “% Inhibition” value did it give?
**A.** Its value is 97%.

**Q.** What about the Z score of the same compound?
**A.** Its Z score is -19.2.

**Q.** Which “% Inhibition” value does the source give for `Fc1ccc(N2CC[C@H](CN3CCC(c4c[nH]c5ccccc45)(c4c[nH]c5ccccc45)CC3)C2)cc1` here?
**A.** Its value is 95%.

**Q.** What about the Z score of the same compound?
**A.** The Z score was -18.87.

**Q.** Which “% Inhibition” value does the source give for `CCc1nnc(NCc2ccc(C)nc2N2CCCC2)nc1CC` here?
**A.** The value was -19%.

**Q.** What about the Z score of the same compound?
**A.** Its Z score is 2.94.

**Q.** `Cc1ccc(CNc2ncnc(N)c2Cl)c(N2CCCC2)n1` was tested. Which “% Inhibition” value did it give?
**A.** Its value is 50%.

**Q.** What about the Z score of the same compound?
**A.** Its Z score is -8.64.

**Q.** Which results are given for `Cc1ccc([C@@H](O)CNCc2cc(O)cc(Cl)c2)cc1`?
**A.** % Inhibition: 7%; Z score: -1.59

**Q.** What does the source list for `O[C@@H](CNCc1ccc2c(c1)CCO2)c1ccc(F)c(F)c1`?
**A.** % Inhibition: 72%; Z score: -12.64

**Q.** Which “% Inhibition” value does the source give for `Fc1ccc(C2=CCN(C[C@@H]3CCCN4CCCC[C@H]34)CC2)cc1` here?
**A.** Its value is 0%.

**Q.** What about the Z score of the same compound?
**A.** Its Z score is -0.03.

**Q.** `CN1CCN(c2ccc(C(F)(F)F)cc2NCc2cnc[nH]2)CC1` was tested. Which “% Inhibition” value did it give?
**A.** Its value is 52%.

**Q.** And the Z score?
**A.** The Z score was -7.95.

**Q.** `Clc1ccc(CNCCN2CCC3(C2)OCCO3)c2ncccc12` was tested. Which “% Inhibition” value did it give?
**A.** The value was -1%.

**Q.** What about the Z score of the same compound?
**A.** Its Z score is 0.17.
